Source: PubChem BioAssay (several laboratories)
HSF1 activator = increases HSF-1 driven luciferase reporter signal; NIH3T3-HGL HSF-1 luciferase reporter, MG132, 8 h; 100% = twice DMSO control signal; activation, % at 9 µM; hit rate 1.7% among 300,000; AID 504408;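 active means mean replicate activation of at least 50% with a set share of replicates each reaching 50%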
HSF1 inh = HSF1 inhibition; AID 2098; NIH3T3-HGL HSE-luciferase, MG132-induced, luminescence 8 h; stronger effect = lower value; hit rate 0.77% among 300,000; activity change, negative = inhibition, % at 7.5 µM (by protocol);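 active means more than half of replicate wells show activity change below -50%, luminescence cut by over half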;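 further: luciferase reports HSF-1 transcriptional activity via heat shock element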
HSP90 refold inh = HSP90 refolding inhibition in rabbit reticulocyte lysate. hit rate 0.91% among 290,000. inhibition, % at 5.6 µM. luciferase refolding luminescence, 3 h;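 active means inhibition above the screen-wide mean plus 3 SD, computed separately per campaign, cut at about 16% in these data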;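 further: inhibitors lower the luminescence because luciferase stays unfolded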
ARNT-TACC3 inh = disruptors of human ARNT/TACC3 interaction; Q9Y6A5; AlphaScreen His-ARNT PAS-B/GST-TACC3 binding, luminescence; TACC3 fragment carries E629A point mutation; inhibition, % at 9.99 µM; hit rate 0.66% among 390,000; AID 623870;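 active means mean inhibition of replicates at least 50% and at least half of replicates each reaching 50%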
HIF activator = HIF pathway transcriptional activation | U2OS HRE-luciferase reporter, luminescence; normalized: DMSO 0%, desferrioxamine 100% | activation, % at 7.5 µM (by protocol) | hit rate 0.32% among 300,000 | AID 1910;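 active means mean activation of at least 10% of the iron chelator positive control signal, with at least half of replicates also reaching 10%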
Numbers stand for hits; n = inactive; x = no result given. A selection: hits, their analogues and other compounds. The true share with any hit is near 3.1%.

SMILES	HSF1 activator	HSF1 inh	HSP90 refold inh	ARNT-TACC3 inh	HIF activator
COc1ccc(C(=O)N[C@H](C(=O)NC2CCCCC2)C(C)C)cc1	x	x	x	n	x
COc1ccc(N2C(=S)N(C(=O)c3ccccc3)C(=Nc3ccccc3)C2=Nc2ccccc2)cc1	n	n	n	n	n
CCCc1ccc(-c2cc(NC(=O)CSc3nnc(N)s3)n(-c3ccccc3)n2)cc1	61	n	n	x	n
O=c1cnnc(N/N=C/c2cccs2)[nH]1	n	n	n	62	n
O=C(NCC12CC3CC(CC(C3)C1)C2)c1cc2n(n1)C(C(F)(F)F)CC(c1ccco1)N2 (stereo not drawn)	n	n	30	n	n
CCC(Sc1ncnc2c1nnn2-c1ccc(F)cc1)C(=O)OC (stereo not drawn)	103	n	n	n	n
C/C=C/c1cnc2c(c1)C(=O)N([C@H](C)CO)C[C@H](C)[C@H](CN(C)Cc1ccncc1)O2	x	x	x	n	x
COc1ccc(NC(=O)N(C)C[C@H]2OCCCC[C@H](C)Oc3ccc(NS(=O)(=O)c4c(C)noc4C)cc3C(=O)N([C@H](C)CO)C[C@@H]2C)cc1	x	x	x	n	x
COc1ccccc1N1C(=O)S/C(=C\c2ccc(C)s2)C1=O	n	n	n	n	n
COc1cccc(C(=O)COC(=O)C(C)N2C(=O)C3C4C=CC(C4)C3C2=O)c1 (stereo not drawn)	57	n	n	n	n
O=C(/C=C/c1cccs1)N1CCC2(CC1)Oc1ccc(Cl)cc1C(=O)C21CC(c2ccccc2)=NO1 (stereo not drawn)	n	n	x	24	n
O=C(Nc1cccs1)Nc1c(F)c(F)cc(F)c1F	59	n	n	n	n
COc1ccc(NC(=O)N(C)C[C@@H]2Oc3c(NC(=O)c4cc(C)nn4C)cccc3C(=O)N([C@@H](C)CO)C[C@H]2C)cc1	x	x	x	n	x
Cc1ccc(N=Nc2ccc(O)c3ncccc23)cc1	123	n	n	n	147
COc1ccccc1N1CCN(C(=O)CCNS(=O)(=O)c2ccc3c(c2)CCC(=O)N3)CC1	n	n	16	n	n
C[C@@H]1CN([C@@H](C)CO)C(=O)Cc2cc(NC(=O)C3CC3)ccc2O[C@@H]1CN(C)Cc1ccc(Oc2ccccc2)cc1	x	x	x	n	x
C(=N\Nc1nc2ccccc2[nH]1)/c1cccs1	113	n	n	n	n
C[C@]12CC[C@@H]3c4cc(O)c(O)cc4CC[C@H]3[C@@H]1CC[C@@H]2O	85	n	n	n	n
CCCCNC(=O)Nc1nnc(C(C)(C)C)s1	56	n	n	n	n
COc1ccc(C2=NOC(C(=O)N3CCCCCC3)C2)cc1OC (stereo not drawn)	n	-78	n	n	n
O=C(CCN1C(=O)/C(=C/c2cccs2)SC1=S)Nc1ccccc1O	69.3	n	n	n	n
Nc1cccc(/C=C/C(=O)O)c1	n	-58	n	n	n
O=C(NCC[C@H]1CC[C@H](NC(=O)c2cccnc2)[C@H](CO)O1)Nc1ccc(Cl)cc1	x	x	x	n	x
Cc1ccc(NC(=O)c2ccccc2O)cc1	82	n	n	n	n
CN=CC1=C(O)c2ccccc2C1=O	n	n	n	n	n
SMILES	HSF1 activator	HSF1 inh	HSP90 refold inh	ARNT-TACC3 inh	HIF activator
CO[C@H]1CN(C)C(=O)c2cc(NC(=O)c3ccc(F)cc3)ccc2OC[C@H](C)N(C(=O)CN(C)C)C[C@@H]1C	x	x	x	n	x
CN(C)CCNc1ccc(CO)c2sc3ccc(O)cc3c(=O)c12	x	x	x	n	x
O=C(C[C@H]1C=C[C@H](NS(=O)(=O)c2ccccc2)[C@@H](CO)O1)NCc1ccccc1F	x	x	x	n	x
O=C(Nc1ccc(-c2nc3cccnc3s2)cc1)C1CCCO1 (stereo not drawn)	n	-59	60	n	n
S=C(NCc1ccco1)N1CCN(C(c2ccccc2)c2ccccc2)CC1	57.6	n	n	n	n
C[C@@H]1CCCCO[C@H](CN(C)C(=O)c2ccccc2)[C@H](C)CN([C@H](C)CO)C(=O)c2cc(NC(=O)c3ccccc3)ccc2O1	x	x	x	n	x
COCCn1c(C)cc(C(=O)CSc2nnc3ccccn23)c1C	n	-51	50	n	n
C[C@@H]1CN([C@@H](C)CO)C(=O)c2cccc(NS(=O)(=O)c3ccc(F)cc3)c2O[C@@H]1CN(C)S(=O)(=O)c1ccccc1	x	x	x	n	x
Cc1ccc2nc(CCCc3nc4ccc(C)cc4[nH]3)[nH]c2c1	n	n	n	n	n
O=C(/C=C/c1ccco1)Nc1ccc2c(c1)OCCO2	x	x	n	n	x
CN1CCN(Cn2cc(/C=C/C(=O)c3ccccc3)c3ccccc32)CC1	87	n	n	n	n
CC(C)(C)c1nnc(NC(=O)Nc2ccc(Cl)cc2)s1	n	n	n	x	n
Cc1ccc(S(=O)(=O)n2ccc(=O)[nH]2)cc1	n	-68.3	n	n	n
CO[C@H]1CN(C)C(=O)c2ccc(NC(=O)Nc3ccccc3F)cc2OC[C@H](C)NC[C@H]1C	x	x	x	n	x
COC(=O)C[C@@H]1CC[C@@H]2[C@@H](COc3ccc(NC(=O)c4cscn4)cc3C(=O)N2C)O1	x	x	x	n	x
CCCC(=O)NCCCCNC(=O)CCC	n	n	n	n	n
O=C(NCc1ccccn1)c1n[nH]c2ccccc12	n	n	n	24.0	n
Cc1cc(NC(=O)CSc2nc(CCC3CCCC3)nc3ccccc23)no1	59	n	n	n	n
Cc1ccc(-c2cnc3c(c2)C(=O)N([C@H](C)CO)C[C@@H](C)[C@H](CN(C)C(=O)c2ccc(F)cc2)O3)cc1	x	x	x	n	x
O=C(/C=C/c1ccc(Cl)cc1)N1CCN(c2c(Cl)cccc2[N+](=O)[O-])CC1	n	n	n	n	n
Cn1c(N)c(C(C[N+](=O)[O-])c2c(F)cccc2Cl)c(=O)n(C)c1=O (stereo not drawn)	n	n	n	n	n
O=C(CSC1CS(=O)(=O)c2cc([N+](=O)[O-])ccc21)NNC(=O)c1ccc(Cl)cc1 (stereo not drawn)	61	n	n	n	n
Cc1cc(C)[n+](Cc2ccccc2)cc1C(N)=O	n	n	x	n	21
CS(=O)(=O)Nc1ccc2c(c1)[C@H]1C[C@H](CC(=O)N3CCc4ccccc4C3)O[C@H](CO)[C@H]1O2	x	x	x	n	x
COc1ccc(N=C2SC(C(=O)N3CCN(c4ccccc4)CC3)CC(=O)N2C)cc1 (stereo not drawn)	n	-77.3	n	n	n
SMILES	HSF1 activator	HSF1 inh	HSP90 refold inh	ARNT-TACC3 inh	HIF activator
CCCC12CN3CC(C)(CN(C1)C3c1cccs1)C2=O (stereo not drawn)	61.9	n	n	x	n
COC(=O)c1ccc(NC(=O)c2cccc(C)c2)cc1	n	n	n	n	n
N/C(=N\OS(=O)(=O)c1ccc2ccccc2c1)c1ccccn1	x	x	n	59	x
COc1ccc(C(c2nnnn2CC2CCCO2)N2CCC(C(N)=O)CC2)cc1 (stereo not drawn)	n	n	n	n	n
Cc1[nH]n(-c2ccccc2)c(=O)c1Sc1ccc(Cl)cc1	n	n	n	n	n
CNC(=O)C[C@@H]1CC[C@H]2[C@@H](COc3ccc(NC(=O)c4ccc5c(c4)OCO5)cc3C(=O)N2C)O1	x	x	x	n	x
O=C(Nc1ccc2c(c1)CCCN2C(=O)c1cccs1)c1cccc(F)c1	60	n	n	n	n
